In the library only some 2.9% were active in any assay of this set; here they are far more common.
ATXN2 expr inh: ATXN2 expression inhibition; 360,000 compounds, 0.72% hits; AID 1745845; Potency, µM (top dose mostly 57 µM), for inactives: top-dose activity change, negative = inhibition, actives largely listed as inhibitors; HEK-293 ATXN2-luciferase reporter, luminescence, 24 h; further: on the % scale 0 is the no-effect control and ±100 the full control effect; nearly all actives have a fitted effect of over 55% in size
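qHTS (up to 57 uM final) was run with 24 h compound exposure of reporter cells at 37 °C. Each well was multiplexed: SteadyGlo luminescence measured ATXN2-luciferase expression after a fluorogenic Gly-Phe-AFC viability readout (25 uM final).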
Nrf2 block: blocks Nrf2 signaling | A549 ARE-Fluc reporter, luciferase luminescence, 18-24 h | Potency, µM (series often up to 46 µM), without a hit: at the top dose activity change, negative = inhibition, actives largely listed as inhibitors | 360,000 compounds, 2.1% hits | AID 504444; further: on the % scale 0 is the no-effect control and ±100 the full control effect; nearly all actives have a fitted effect of over 60% in size
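Two sequential reads on A549 ARE_Fluc cells exposed to compound for 18-24 h: a CellTiter-Fluor fluorescence read for viability, then a luciferase luminescence read for Nrf2/ARE activity.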
A549 tox-1: kills or reduces viability of A549 cells in Nrf2 counter-screen; A549 ARE-Fluc cells, CellTiter-Fluor viability, 18-24 h; Potency, µM (top dose mostly 46 µM), for the others: at the highest dose activity change, negative = cytotoxicity, most hits filed as inhibitors; 390,000 compounds, 0.16% hits; AID 504648; further: on the % scale 0 is the no-effect control and ±100 the full control effect
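A549 ARE_Fluc cells in 5% FBS OPTI-MEM were exposed to compounds in concentration-response for 18-24 h at 37 deg C. Viability was read by CellTiter-Fluor fluorescence (Ex 405/Em 525) after 30 min, before the luciferase read.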
Nrf2 ARE act: activators of Nrf2 (ARE) signaling; AREc32 ARE-luciferase reporter (MCF7-derived line), luminescence, 24 h; Potency, µM (titrated, usually from 46.1 µM), for inactives: top-dose activation, hits mostly activators; 410,000 compounds, 0.31% hits; further: % of control where 0% means no effect; nearly all actives have a fitted effect of over 65% in size
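Luminescent ARE reporter assay in AREc32_Fluc cells: overnight plating at 37 deg C, 24 hr compound incubation, Steady-Glo added, 30 min RT before reading.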
S2 tox: viability counter-screen for ATXN expression inhibitors | S2 cells (HEK-293 line with an ATXN2-luciferase reporter) viability, CellTiter-Fluor protease fluorescence, 24 h | Potency, µM (top dose mostly 56.7 µM), usual class: cytotoxic | 400,000 compounds, 0.49% hits | AID 651635; further: nearly all actives have a fitted effect of over 40% in size
FLuc enzyme inh: firefly luciferase inhibition, Nrf2 hit validation. shares compounds with Nrf2 block. purified firefly luciferase, luminescence inhibition. Potency, µM (titrated, usually from 57.5 µM), for inactives: at the highest dose activity change, negative = inhibition, hits mostly inhibitors. 1,400 compounds, 4% hits. AID 720522; further: on the % scale 0 is the no-effect control and ±100 the full control effect; nearly all actives have a fitted effect of over 65% in size
Target sequence (P08659 whole entry, looked up): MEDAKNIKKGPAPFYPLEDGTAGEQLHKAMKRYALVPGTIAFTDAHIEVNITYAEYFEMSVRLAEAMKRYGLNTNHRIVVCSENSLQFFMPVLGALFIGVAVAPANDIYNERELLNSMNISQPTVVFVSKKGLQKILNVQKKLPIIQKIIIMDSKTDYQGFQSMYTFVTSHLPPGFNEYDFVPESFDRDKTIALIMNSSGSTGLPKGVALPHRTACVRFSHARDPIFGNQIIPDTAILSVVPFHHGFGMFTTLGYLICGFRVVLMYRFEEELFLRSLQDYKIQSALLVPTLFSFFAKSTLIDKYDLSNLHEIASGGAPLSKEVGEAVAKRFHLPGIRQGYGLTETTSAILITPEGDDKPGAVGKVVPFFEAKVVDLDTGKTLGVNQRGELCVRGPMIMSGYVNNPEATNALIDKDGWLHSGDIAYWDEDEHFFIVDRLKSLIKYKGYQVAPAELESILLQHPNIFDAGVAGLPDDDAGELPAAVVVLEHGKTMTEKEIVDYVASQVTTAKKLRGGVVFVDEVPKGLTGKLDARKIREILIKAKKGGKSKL
A549 tox-2: counter-screen for Nrf2 inhibitors: cytotoxicity in A549 ARE cells; shares compounds with Nrf2 block; A549 ARE-Fluc cells, cytotoxicity counterscreen; Potency, µM (titrated, usually from 46.1 µM), without a hit: at the highest dose activity change, negative = cytotoxicity, hits mostly inhibitors; 1,400 compounds, 2% hits; AID 720523;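 further: cells exposed to compounds for 18 to 24 hours; on the % scale 0 is the no-effect control and ±100 the full control effect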
Nrf2 ARE inh: confirmation of Nrf2 inhibitors in A549 ARE reporter cells; A549 ARE-firefly luciferase reporter, luminescence; shares compounds with Nrf2 block; Potency, µM (doses to about 46.1 µM), for the others: top-dose activity change, negative = inhibition, most hits filed as inhibitors; 1,400 compounds, 74% hits; further: on the % scale 0 is the no-effect control and ±100 the full control effect; nearly all actives have a fitted effect of over 65% in size
* = called active by the depositor. The call rests on the fitted dose curve; in most records, active means well fitted curve in the direction sought with a large enough effect; inconclusive means small, poorly fitted or top-dose-only effect, or another doubt; inactive means no such curve, though single readings can be large; an effect the other way counts as inactive or inconclusive. Potency means the concentration at half of the fitted maximal effect.

Screening Cc1cc(OCc2nc(N)nc(N)c2-c2ccc(Cl)c(Cl)c2)ccc1[N+](=O)[O-] returned ATXN2 expr inh inconclusive, Nrf2 block 8.2µM*, A549 tox-1 17%, Nrf2 ARE act 11%, S2 tox inactive, FLuc enzyme inh -10%, A549 tox-2 -4% and Nrf2 ARE inh 15µM*.
For CC(C)Cn1c(N)c(C(=O)COC(=O)CC23CC4CC(CC(C4)C2)C3)c(=O)n(C)c1=O the results were ATXN2 expr inh inconclusive, Nrf2 block 2.1µM*, A549 tox-1 inconclusive, Nrf2 ARE act 0%, S2 tox inconclusive, FLuc enzyme inh -28% and A549 tox-2 -12%.
Screening O=C(CCS(=O)(=O)c1ccccc1)Nc1nc(-c2cccs2)cs1 returned ATXN2 expr inh -2%, Nrf2 block 8%, A549 tox-1 1%, Nrf2 ARE act inconclusive and S2 tox inconclusive.
`O=C(Nc1ccc(F)cc1)c1ccc(NC(=O)C2CCCO2)cc1` (stereo not drawn) gave ATXN2 expr inh 18%, Nrf2 block -5%, A549 tox-1 -2%, Nrf2 ARE act 2% and S2 tox inactive.
`COC(=O)C1=C(O)C(C(=O)OC)C(c2ccc(C)cc2)C(C#N)(C#N)C1c1ccc(C)cc1` (stereo not drawn) gave ATXN2 expr inh -36%, Nrf2 block 2.9µM*, Nrf2 ARE act 0%, S2 tox inactive, FLuc enzyme inh 3%, A549 tox-2 inconclusive and Nrf2 ARE inh 15µM*.
For CCC(Oc1ccc(F)cc1)C(=O)Nc1cc(-c2ccc(C)cc2)no1 (stereo not drawn) the results were ATXN2 expr inh -8%, Nrf2 block -24%, A549 tox-1 4%, Nrf2 ARE act 7% and S2 tox inactive.
For O=C(Nc1ccccc1)c1ccccc1NC(=O)c1ccccc1[N+](=O)[O-] the results were ATXN2 expr inh -26%, Nrf2 block inconclusive, A549 tox-1 -1%, Nrf2 ARE act 0% and S2 tox inactive.
For Cc1cc(/C=C2/SC(=S)N(c3ccc([N+](=O)[O-])cc3)C2=O)c(C)n1-c1cccnc1 the results were ATXN2 expr inh inconclusive, Nrf2 block 6.5µM*, A549 tox-1 inconclusive, Nrf2 ARE act 3%, S2 tox inconclusive, FLuc enzyme inh -18% and A549 tox-2 -23%.
CC1CCCN(S(=O)(=O)c2csc(C(N)=O)c2)C1 (stereo not drawn) was read as Nrf2 block -23%, A549 tox-1 0%, Nrf2 ARE act 3% and S2 tox inactive.
Screening COc1cccc(CNS(=O)(=O)c2ccc3c(c2)NC(=O)CS3)c1 returned Nrf2 block 7%, A549 tox-1 -1%, Nrf2 ARE act 2% and S2 tox inactive.
For COc1cc(OC)c(/C=C/c2ccc3ccccc3[n+]2C)c(OC)c1 the results were FLuc enzyme inh 1%, A549 tox-2 inconclusive and Nrf2 ARE inh 1.6µM*.
Screening O=C(Nc1nonc1NC(=O)c1cccs1)c1cccs1 returned ATXN2 expr inh inconclusive, Nrf2 block 1.6µM*, A549 tox-1 inconclusive, Nrf2 ARE act 7%, S2 tox inconclusive, FLuc enzyme inh -15%, A549 tox-2 -12% and Nrf2 ARE inh 6.5µM*.
c1ccc(C[n+]2cccc3c4ccccc4ccc32)cc1 was read as ATXN2 expr inh inconclusive, Nrf2 block inconclusive, A549 tox-1 inconclusive, Nrf2 ARE act 0%, S2 tox inactive, FLuc enzyme inh 0% and A549 tox-2 -11%.

Assay outcomes from PubChem.
